VACV mCherry inh: vaccinia inhibition (mCherry reporter). Vaccinia virus mCherry reporter infection, fluorescence. Potency, µM (doses to about 36.5 µM), inactives show at the top dose activity change, negative = inhibition, usual class: inhibitors. 310,000 tested, 0.63% active; calls by dose curve; tested in A549 cells; also: nearly all actives have a fitted effect of over 35% in size
Pf growth 96h: P. falciparum growth inhibition at 96 hours; P. falciparum luciferase reporter growth, 96 h; Potency, µM (doses to about 28.7 µM), for inactives: top-dose activity change, negative = inhibition, actives largely listed as inhibitors; 320,000 tested, 6.9% active; AID 504834
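Infected RBCs, 2% Hct / 0.05% parasitemia final; luciferase-reporter P. falciparum; cpd 96 h, 37 C, 5% CO2; luciferase detection reagent; luminescence.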
Pf growth 48h: P. falciparum growth inhibition at 48 hours (one generation); P. falciparum luciferase growth in erythrocytes, 48 h; Potency, µM (highest dose often 28.7 µM), inactives show at the highest dose activity change, negative = inhibition, actives largely listed as inhibitors; 310,000 tested, 5.9% active; AID 504832
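Compounds are pin-transferred into medium, infected erythrocytes (2% hematocrit, 0.1% parasitemia final) are added, and plates sit one parasite generation at 37 C in 5% CO2. Detection reagent is then added and luminescence measured.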
VACV Venus inh: vaccinia inhibition (Venus reporter); Vaccinia virus Venus reporter expression, fluorescence; AID 720580; 330,000 tested, 0.46% active; Potency, µM (series often up to 36.5 µM), for the others: at the top dose activity change, negative = inhibition, usual class: inhibitors; calls by dose curve; tested in A549 cells; also: nearly all actives have a fitted effect of over 30% in size
AMA1-RON2 inh: inhibitors of Plasmodium falciparum AMA1-RON2 interaction | Potency, µM (top dose mostly 58.2 µM), for the others: at the highest dose activity change, negative = inhibition, most hits filed as inhibitors | 360,000 tested, 0.2% active | AlphaScreen AMA1-biotinylated RON2 peptide binding | AID 720542;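 also: 0% = vehicle wells and -100% = peptide control; nearly all actives have a fitted effect of over 45% in size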
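AMA1 (3D7) with his tag at 25 nM final met compounds first, then biotinylated RON2 peptide at 25 nM; detection used donor plus acceptor beads, 10 µg/mL apiece, read by AlphaScreen after 30 min at room temperature.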
An asterisk follows results filed as active; i = inactive; ? = inconclusive; . = no result shown; [ ] = another dose, or the depositor's remark. Most compounds without a hit are left out; they make up all but 8.7% or so of the library. Unless noted, calls follow the shape of the dose curve; as a rule, active = well fitted curve in the direction sought with a large enough effect; inconclusive = small, poorly fitted or top-dose-only effect, or another doubt; inactive = no such curve, though single readings can be large; an effect the other way counts as inactive or inconclusive. Unless noted, % is scaled to controls: 0 for no effect and ±100 for the full control effect; potency is read from the fitted curve at half-maximal effect.

SMILES	VACV mCherry inh	Pf growth 96h	Pf growth 48h	VACV Venus inh	AMA1-RON2 inh
CCCSc1nc2sc3c(c2c(=O)n1-c1ccccc1)CCC(C)C3 (configuration not stated)	-10%	.	.	-5%	.
CC(=O)Oc1ccc(C(=O)Nc2ccc3c(c2)C(=O)N(CCC(=O)O)C3=O)cc1	.	12µM*	.	.	-2%
CCc1ccc(NC(=O)C2CCCN(S(=O)(=O)c3ccc(F)cc3)C2)cc1 (configuration not stated)	-14%	.	.	-21%	.
CCOC(=O)C1CCCN(C(=O)CCCn2nc(C)n3c(cc4sccc43)c2=O)C1 (configuration not stated)	i	2.9µM*	.	1%	-5%
CNc1nc(N/N=C/c2cc3c(cc2[N+](=O)[O-])OCO3)nc(Nc2ccccc2)n1	.	-13%	2.6µM*	.	-3%
COc1ccc(N2C(=O)c3ccccc3S2(=O)=O)cc1	-18%	46%	2.9µM*	-5%	6%
C#CCN(CC=C)C(=O)c1cccc(OC2CCN(S(C)(=O)=O)CC2)c1	i	?	2%	-10%	-7%
CCN(c1ccccc1)S(=O)(=O)c1ccc(C(=O)N(CCCN(C)C)c2nc3cc4c(cc3s2)OCO4)cc1	.	-8%	-59%	.	-23%
CCN(CC)CCCNc1ncnc2c1cnn2-c1ccc(C)c(C)c1	-4%	.	.	-15%	.
O=C(c1ccc(Cl)cc1)C1C2C(=O)N(c3ccccc3)C(=O)C2C2CCCN21 (configuration not stated)	i	15µM*	?	-5%	0%
COc1ccccc1C(=O)Nc1nc2ccccc2[nH]1	-12%	-61%	-72%	-10%	0%
CCc1ccc(/C=C/c2c([N+](=O)[O-])c(=O)n(C)c(=O)n2C)cc1	.	38%	2.3µM*	.	0%
CN1C(=O)Cc2cc(S(=O)(=O)CCC(=O)N3CCN(c4ccc(Cl)cc4)CC3)ccc21	-15%	.	.	1%	.
Cc1cc(=O)oc2cc(OCC(=O)Nc3c(C(C)C)cccc3C(C)C)ccc12	-16%	.	.	0%	.
Fc1cccc(/C=N/Nc2nncc3ccccc23)c1	.	261%	.	.	-4%
Cc1ccc(/C=C/c2onc(C)c2S(=O)(=O)N2CCC(C(=O)N3CCOc4ccc(C)cc43)CC2)cc1	-13%[7.34 µM]	.	.	-3%[7.34 µM]	.
Cc1cc(C)nc(/N=C(\N)N(Cc2ccccc2)Cc2ccccc2)n1	-13%	10µM*	?	-24%	4%
Cc1cc(/C=C(\C#N)C(=O)Nc2ccc(F)cc2)c(C)n1-c1ccc(N2CCOCC2)c([N+](=O)[O-])c1	.	.	7.4µM*	.	-6%
O=c1c2ccccc2nc(COc2ccccc2)n1/N=C/c1cn[nH]c1-c1ccccc1	?	10µM*	?	?	20%
CCc1nn(CC(=O)NCCc2ccc(SC)cc2)c(=O)c2cc3sccc3n12	i	.	.	-17%	.
COc1ccc(Cl)cc1NC(=O)CN(C)C1CCCCC1	i	?	?	-26%	6%
COc1ccc(CNC(=O)CN2CCN(S(=O)(=O)c3cccs3)CC2)cc1OC	i	9%	9%	-4%	-2%
CCCCc1cc(=O)oc2c(CN3CCCC3)c(O)ccc12	.	?	?	.	5%
COc1ccc(S(=O)(=O)NCC(c2cccnc2)N2CCN(c3ccccc3)CC2)cc1C (configuration not stated)	-17%[1.46 µM]	?	.	10µM*	-13%
COc1ccc(CN2CCC(CO)(Cc3ccccc3C(F)(F)F)CC2)c(F)c1	.	?	4.7µM*	.	2%
Cc1cccc(COCC(CC(C)C)N2CCN(C(=O)c3ccc(C(F)(F)F)cc3)CCC2=O)c1 (configuration not stated)	i	?	10µM*	-22%	-2%
CCCCCCCNC(=O)C1(CC2CC(c3ccccc3)=NO2)CCN(C(=O)c2ccccc2)CC1 (configuration not stated)	i	9.3µM*	12µM*	?	1%
Cc1cc(C)c(O)c(-c2cc(C(=O)NCc3ccccc3)[nH]n2)c1	.	?	.	?	116%
Cn1c(C(=O)NCCC2=CCCCC2)cc2c(=O)n3ccccc3nc21	-18%	6.6µM*	73%	-9%	-9%
COc1ccc(NC(=O)C2CC(c3ccc(OC)c(OC)c3)=NO2)cc1OC (configuration not stated)	.	13µM*	-4%	.	-2%

Screening results as filed in PubChem BioAssay.
